Common to all, as to test: DAPPL (digital affinity profiling via proximity ligation, sequencing); 10 mM Tris-HCl pH 7.5, 50 mM NaCl, 1 mM DTT, 4% glycerol, room temperature, 30 min; GST-TFs on glutathione beads, 16-mer random dsDNA library, 0.1% formaldehyde crosslink after washing; high values mean tight binding
Conditions in all cases: protein: recombinant; tags: N-terminal GST; dsDNA, one strand shown

One test has as its target T1, FLI1 (Homo sapiens, UniProt Q01543 1-452).
T1 sequence: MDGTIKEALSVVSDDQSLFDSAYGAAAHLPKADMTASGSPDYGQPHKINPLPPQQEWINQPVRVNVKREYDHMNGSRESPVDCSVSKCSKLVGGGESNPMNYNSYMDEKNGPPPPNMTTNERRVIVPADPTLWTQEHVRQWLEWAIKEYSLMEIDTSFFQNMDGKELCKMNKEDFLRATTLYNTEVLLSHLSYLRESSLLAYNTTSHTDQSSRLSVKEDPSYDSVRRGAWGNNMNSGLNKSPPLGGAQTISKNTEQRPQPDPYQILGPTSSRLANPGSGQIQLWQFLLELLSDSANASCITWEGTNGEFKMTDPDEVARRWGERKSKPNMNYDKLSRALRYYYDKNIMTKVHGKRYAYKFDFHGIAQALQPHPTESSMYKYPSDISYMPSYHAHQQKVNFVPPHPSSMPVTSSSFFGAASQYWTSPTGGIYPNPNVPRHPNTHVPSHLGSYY
An outline of the steps: (§1)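 After expression in yeast as GST fusions, human transcription factors were bound to glutathione beads, DNA-barcoded and mixed with a tag-only sample. The pools were incubated with 200 nmole of a 16-mer random double-stranded DNA library in Tris/NaCl/DTT/glycerol buffer (30 min, room temperature), washed and crosslinked with 0.1% formaldehyde. Proximity ligation with BsaI/T4 ligase ran for 1 h at 37 °C, before PCR amplification and sequencing on an Illumina NextSeq500. Binding signal is a hexamer's read frequency for a factor divided by its frequency for the tag-only sample.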

The next test concerns the target T2, ELK1 (Homo sapiens, UniProt P19419 1-428).
T2 sequence: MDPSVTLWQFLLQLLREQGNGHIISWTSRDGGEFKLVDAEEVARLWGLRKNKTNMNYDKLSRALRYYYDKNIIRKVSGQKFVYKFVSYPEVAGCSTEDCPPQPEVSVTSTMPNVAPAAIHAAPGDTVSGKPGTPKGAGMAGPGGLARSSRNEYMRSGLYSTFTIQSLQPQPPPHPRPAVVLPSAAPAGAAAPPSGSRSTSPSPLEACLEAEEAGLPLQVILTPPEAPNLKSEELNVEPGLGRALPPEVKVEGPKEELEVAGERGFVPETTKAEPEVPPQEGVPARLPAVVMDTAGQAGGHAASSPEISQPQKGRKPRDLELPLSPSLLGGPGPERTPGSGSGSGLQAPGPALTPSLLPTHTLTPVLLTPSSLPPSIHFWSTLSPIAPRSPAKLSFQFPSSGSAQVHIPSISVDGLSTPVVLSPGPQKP
The procedure, abridged: as §1

The next test deals with T3, GABPA (Homo sapiens, UniProt Q06546 1-454).
T3 sequence: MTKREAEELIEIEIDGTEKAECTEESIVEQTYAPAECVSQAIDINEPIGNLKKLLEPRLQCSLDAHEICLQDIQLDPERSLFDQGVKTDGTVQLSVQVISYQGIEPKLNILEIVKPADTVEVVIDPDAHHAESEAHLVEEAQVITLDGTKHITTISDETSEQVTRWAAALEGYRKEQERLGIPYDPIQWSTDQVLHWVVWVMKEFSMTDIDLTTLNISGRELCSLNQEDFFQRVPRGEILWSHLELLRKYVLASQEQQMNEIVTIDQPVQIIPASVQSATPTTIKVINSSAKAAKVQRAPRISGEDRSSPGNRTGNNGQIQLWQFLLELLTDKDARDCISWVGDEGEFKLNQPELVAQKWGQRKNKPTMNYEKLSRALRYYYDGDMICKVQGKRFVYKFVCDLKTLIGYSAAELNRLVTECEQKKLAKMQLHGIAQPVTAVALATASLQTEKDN
The procedure, abridged:
as §1

The target of a further test is T4, ERG (Homo sapiens, UniProt P11308 1-479).
T4 sequence: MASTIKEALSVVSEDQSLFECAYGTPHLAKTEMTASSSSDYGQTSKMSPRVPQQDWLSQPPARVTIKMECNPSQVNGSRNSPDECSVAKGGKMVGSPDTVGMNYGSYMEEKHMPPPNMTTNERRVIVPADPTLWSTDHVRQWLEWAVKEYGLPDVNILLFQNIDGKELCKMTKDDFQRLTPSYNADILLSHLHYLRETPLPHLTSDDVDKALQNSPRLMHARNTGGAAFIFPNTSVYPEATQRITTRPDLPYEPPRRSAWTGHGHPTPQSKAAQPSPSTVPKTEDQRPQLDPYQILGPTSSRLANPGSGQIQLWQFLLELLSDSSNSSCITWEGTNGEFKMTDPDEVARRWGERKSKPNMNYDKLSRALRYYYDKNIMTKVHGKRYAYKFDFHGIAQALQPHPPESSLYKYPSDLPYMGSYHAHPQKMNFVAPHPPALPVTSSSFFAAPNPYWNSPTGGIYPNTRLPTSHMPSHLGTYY
An outline of the steps:
as §1

The target of a further test is ELF1 (Homo sapiens, UniProt P32519 1-619). An outline of the steps:
as §1

The target of a further test is T5, EHF (Homo sapiens, UniProt Q9NZC4 1-300).
T5 sequence: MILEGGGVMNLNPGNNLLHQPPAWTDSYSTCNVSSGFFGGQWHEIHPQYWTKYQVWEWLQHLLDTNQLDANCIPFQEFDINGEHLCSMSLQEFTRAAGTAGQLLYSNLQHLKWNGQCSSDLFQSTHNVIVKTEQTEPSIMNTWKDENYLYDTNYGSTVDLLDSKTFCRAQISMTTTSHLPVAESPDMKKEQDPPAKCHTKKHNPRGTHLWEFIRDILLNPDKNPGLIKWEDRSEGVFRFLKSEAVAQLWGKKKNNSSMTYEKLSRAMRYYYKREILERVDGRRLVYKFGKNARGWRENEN
An outline of the steps: as §1

Another test deals with SPI1 (Homo sapiens, UniProt P17947 1-270). The procedure, abridged:
as §1

A further test has as its target SPIB (Homo sapiens, UniProt Q01892 1-262). The procedure, abridged:
as §1

The target in a further test is T6, ELK3 (Homo sapiens, UniProt P41970 1-407).
T6 sequence: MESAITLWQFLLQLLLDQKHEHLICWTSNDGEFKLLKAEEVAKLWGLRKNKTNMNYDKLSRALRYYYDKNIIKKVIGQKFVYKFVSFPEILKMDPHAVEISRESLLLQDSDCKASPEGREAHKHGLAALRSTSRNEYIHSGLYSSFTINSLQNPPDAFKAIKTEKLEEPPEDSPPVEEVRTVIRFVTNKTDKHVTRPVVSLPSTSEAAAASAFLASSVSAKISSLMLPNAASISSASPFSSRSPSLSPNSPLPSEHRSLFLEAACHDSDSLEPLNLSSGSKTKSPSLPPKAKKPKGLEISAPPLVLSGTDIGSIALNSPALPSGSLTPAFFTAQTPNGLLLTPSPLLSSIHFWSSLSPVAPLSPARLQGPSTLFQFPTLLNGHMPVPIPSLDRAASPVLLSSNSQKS
An outline of the steps: as §1

A further test has as its target T7, FEV (Homo sapiens, UniProt Q99581 1-238).
T7 sequence: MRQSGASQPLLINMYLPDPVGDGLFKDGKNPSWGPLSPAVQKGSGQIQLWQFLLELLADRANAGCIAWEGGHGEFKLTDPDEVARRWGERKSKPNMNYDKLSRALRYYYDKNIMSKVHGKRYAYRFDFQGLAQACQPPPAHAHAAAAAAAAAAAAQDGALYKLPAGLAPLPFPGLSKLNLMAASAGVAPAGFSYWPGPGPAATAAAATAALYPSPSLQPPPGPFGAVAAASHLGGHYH
The procedure, abridged: as §1

In another test the target is ETV5 (Homo sapiens, UniProt P41161 1-510). The procedure, abridged: as §1
A further test has as its target T8, SPIC (Homo sapiens, UniProt Q8N5J4 1-248).
T8 sequence: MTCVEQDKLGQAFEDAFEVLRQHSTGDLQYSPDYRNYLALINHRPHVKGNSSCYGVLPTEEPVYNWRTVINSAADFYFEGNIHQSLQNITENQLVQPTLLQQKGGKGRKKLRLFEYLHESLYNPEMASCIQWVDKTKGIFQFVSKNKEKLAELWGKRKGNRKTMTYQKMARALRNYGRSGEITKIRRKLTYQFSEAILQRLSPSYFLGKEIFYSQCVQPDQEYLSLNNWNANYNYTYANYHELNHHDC
The procedure, abridged:
as §1

Another test has as its target ELF4 (Homo sapiens, UniProt Q99607 1-663). An outline of the steps:
as §1

For another test, the target named is ETV1 (Homo sapiens, UniProt P50549 1-477). An outline of the steps:
as §1

The target in the next test is T9, ERF (Homo sapiens, UniProt P50548 1-548).
T9 sequence: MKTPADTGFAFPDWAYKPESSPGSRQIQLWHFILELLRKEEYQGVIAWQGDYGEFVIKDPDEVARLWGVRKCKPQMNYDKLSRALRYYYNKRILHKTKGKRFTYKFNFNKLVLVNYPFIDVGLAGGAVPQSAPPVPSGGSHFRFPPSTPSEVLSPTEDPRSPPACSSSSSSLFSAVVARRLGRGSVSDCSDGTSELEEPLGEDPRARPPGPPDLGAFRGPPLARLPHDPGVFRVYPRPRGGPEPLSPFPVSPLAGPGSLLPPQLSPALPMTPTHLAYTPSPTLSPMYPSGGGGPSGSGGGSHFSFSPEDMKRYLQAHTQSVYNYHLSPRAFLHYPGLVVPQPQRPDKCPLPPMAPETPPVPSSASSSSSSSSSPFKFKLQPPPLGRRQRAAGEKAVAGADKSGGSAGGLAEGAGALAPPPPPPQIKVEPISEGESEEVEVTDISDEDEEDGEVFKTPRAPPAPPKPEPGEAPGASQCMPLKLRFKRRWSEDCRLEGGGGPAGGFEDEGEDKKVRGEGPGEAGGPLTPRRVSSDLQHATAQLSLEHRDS
The procedure, abridged: as §1

Another test concerns the target T10, ETV3L (Homo sapiens, UniProt Q6ZN32 1-361).
T10 sequence: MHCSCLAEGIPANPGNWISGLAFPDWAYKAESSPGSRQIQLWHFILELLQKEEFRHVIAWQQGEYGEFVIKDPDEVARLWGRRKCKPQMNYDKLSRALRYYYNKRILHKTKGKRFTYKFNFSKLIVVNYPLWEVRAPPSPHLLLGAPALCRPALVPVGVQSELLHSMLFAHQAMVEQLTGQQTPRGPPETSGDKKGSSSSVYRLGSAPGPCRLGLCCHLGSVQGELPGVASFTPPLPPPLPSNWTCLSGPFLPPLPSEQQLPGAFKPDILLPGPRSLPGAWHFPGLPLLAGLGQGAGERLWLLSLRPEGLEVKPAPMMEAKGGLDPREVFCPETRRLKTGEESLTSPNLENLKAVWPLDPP
An outline of the steps: as §1

For a further test, the target named is T11, ETS2 (Homo sapiens, UniProt P15036 1-469).
T11 sequence: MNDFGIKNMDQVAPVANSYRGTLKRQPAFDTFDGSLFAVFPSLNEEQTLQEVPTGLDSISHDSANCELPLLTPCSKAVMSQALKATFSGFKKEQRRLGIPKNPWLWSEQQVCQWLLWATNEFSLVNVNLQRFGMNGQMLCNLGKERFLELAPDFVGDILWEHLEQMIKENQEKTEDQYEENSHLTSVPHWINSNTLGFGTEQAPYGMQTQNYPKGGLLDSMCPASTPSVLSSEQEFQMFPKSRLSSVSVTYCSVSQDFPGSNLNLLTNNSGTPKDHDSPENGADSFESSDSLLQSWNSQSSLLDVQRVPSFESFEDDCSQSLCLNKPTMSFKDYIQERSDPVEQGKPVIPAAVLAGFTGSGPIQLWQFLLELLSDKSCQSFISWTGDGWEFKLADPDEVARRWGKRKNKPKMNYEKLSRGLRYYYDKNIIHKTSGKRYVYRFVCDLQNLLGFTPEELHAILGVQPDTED
An outline of the steps:
as §1

The target of the next test is T12, ELF5 (Homo sapiens, UniProt Q9UKW6-2 1-255).
T12 sequence: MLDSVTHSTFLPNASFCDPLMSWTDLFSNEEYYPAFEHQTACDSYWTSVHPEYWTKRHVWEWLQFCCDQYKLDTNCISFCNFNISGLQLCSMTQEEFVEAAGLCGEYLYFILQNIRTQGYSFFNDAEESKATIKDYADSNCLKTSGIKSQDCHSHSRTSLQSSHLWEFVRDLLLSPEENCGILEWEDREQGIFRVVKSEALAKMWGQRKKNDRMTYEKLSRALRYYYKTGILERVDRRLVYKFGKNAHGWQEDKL
An outline of the steps:
as §1

The next test deals with T13, ETV3 (Homo sapiens, UniProt P41162-2 1-143).
T13 sequence: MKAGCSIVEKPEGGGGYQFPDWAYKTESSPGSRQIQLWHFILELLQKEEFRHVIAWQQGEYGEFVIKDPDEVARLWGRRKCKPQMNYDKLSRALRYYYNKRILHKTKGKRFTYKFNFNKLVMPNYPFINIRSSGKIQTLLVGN
An outline of the steps:
as §1

Chain of SPIB (Q01892 whole entry): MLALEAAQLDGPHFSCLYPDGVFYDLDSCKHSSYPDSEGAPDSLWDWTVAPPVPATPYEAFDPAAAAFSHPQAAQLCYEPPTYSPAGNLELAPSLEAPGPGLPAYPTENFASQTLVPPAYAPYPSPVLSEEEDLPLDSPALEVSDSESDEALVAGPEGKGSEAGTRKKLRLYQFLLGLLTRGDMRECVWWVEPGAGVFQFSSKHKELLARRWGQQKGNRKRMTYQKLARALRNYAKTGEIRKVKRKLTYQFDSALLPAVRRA
Chain of ELF1 (P32519 whole entry): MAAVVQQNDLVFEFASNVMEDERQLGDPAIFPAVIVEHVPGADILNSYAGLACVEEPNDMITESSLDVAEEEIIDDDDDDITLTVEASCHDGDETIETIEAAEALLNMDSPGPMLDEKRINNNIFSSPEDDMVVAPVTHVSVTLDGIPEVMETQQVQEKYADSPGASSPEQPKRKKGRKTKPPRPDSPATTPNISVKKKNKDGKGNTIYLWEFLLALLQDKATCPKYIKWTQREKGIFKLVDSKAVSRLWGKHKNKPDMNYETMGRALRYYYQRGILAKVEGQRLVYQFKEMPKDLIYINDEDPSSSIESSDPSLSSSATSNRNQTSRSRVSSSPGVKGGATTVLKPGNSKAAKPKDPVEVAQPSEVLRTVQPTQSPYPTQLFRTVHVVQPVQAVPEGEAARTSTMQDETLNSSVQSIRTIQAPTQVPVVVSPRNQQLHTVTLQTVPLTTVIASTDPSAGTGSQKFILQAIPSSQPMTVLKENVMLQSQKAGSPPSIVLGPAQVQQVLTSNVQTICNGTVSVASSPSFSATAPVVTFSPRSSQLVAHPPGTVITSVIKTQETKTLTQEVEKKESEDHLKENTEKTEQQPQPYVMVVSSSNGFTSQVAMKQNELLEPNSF
Chain of ETV1 (P50549 whole entry): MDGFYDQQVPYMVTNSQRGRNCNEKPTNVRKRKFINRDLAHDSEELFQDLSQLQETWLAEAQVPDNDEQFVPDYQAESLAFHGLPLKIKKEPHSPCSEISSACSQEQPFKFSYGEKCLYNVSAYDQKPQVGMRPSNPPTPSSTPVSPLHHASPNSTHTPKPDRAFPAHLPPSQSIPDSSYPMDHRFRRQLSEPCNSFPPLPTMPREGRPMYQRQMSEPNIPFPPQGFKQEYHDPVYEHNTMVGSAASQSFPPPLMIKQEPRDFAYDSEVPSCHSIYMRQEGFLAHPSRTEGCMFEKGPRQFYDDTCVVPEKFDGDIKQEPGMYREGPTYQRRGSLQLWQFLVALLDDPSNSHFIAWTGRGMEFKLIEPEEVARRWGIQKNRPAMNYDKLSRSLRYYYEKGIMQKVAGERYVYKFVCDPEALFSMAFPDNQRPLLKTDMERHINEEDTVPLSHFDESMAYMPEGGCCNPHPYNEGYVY
Chain of ETV5 (P41161 whole entry): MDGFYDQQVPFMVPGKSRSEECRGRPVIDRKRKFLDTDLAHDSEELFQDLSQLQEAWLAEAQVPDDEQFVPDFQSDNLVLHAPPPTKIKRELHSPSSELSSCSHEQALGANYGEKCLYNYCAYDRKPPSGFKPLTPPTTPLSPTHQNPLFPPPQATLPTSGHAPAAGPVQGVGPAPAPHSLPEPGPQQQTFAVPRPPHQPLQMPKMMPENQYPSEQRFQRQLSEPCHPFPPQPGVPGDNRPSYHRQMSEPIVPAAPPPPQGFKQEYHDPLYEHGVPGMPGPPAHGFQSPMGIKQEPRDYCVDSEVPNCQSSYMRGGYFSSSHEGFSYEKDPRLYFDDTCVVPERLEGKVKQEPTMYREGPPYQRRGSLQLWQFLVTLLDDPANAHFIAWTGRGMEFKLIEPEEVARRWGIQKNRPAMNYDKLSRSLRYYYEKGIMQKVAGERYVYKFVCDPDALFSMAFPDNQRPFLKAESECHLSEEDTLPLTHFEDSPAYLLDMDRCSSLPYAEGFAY
Chain of ELF4 (Q99607 whole entry): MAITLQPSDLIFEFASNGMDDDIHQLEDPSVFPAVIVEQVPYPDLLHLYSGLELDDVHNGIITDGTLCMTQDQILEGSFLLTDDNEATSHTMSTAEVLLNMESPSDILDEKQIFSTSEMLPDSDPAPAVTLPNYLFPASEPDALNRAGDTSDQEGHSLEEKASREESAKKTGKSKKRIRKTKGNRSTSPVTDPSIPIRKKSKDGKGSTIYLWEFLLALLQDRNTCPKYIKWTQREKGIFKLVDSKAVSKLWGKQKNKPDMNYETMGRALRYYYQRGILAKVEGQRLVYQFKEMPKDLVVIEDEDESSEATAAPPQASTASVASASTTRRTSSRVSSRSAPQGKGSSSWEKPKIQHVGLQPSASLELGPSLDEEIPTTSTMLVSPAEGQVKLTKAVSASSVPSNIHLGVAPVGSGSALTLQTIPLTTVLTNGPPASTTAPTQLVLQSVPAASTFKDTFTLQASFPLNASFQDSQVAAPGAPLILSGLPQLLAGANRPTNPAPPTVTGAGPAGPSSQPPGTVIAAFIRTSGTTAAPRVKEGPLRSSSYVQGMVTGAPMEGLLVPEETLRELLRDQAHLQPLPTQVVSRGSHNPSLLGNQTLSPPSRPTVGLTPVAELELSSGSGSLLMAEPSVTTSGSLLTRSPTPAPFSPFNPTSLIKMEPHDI

GCTGCG: the binding signal is 1.01 fold enrichment (6-mer frequency, TF over GST control) with FLI1; 1.12 fold enrichment (6-mer frequency, TF over GST control) in the test with ELK1; 1.1 fold enrichment (6-mer frequency, TF over GST control) with GABPA; 1.09 fold enrichment (6-mer frequency, TF over GST control) with ERG; 1.13 fold enrichment (6-mer frequency, TF over GST control) in the test with ELF1; 1.21 fold enrichment (6-mer frequency, TF over GST control) with EHF. The binding signal with SPI1 is 1.08 fold enrichment (6-mer frequency, TF over GST control); with SPIB it was 1.08 fold enrichment (6-mer frequency, TF over GST control); in the test with ELK3, 1.04 fold enrichment (6-mer frequency, TF over GST control); in the test with FEV, 1.1 fold enrichment (6-mer frequency, TF over GST control); in the test with ETV5, 1.12 fold enrichment (6-mer frequency, TF over GST control); in the test with SPIC it was 1.08 fold enrichment (6-mer frequency, TF over GST control). In addition, the binding signal with ELF4 was 1.1 fold enrichment (6-mer frequency, TF over GST control); with ETV1, 1.16 fold enrichment (6-mer frequency, TF over GST control); in the test with ERF it was 1.08 fold enrichment (6-mer frequency, TF over GST control); in the test with ETV3L it was 1.13 fold enrichment (6-mer frequency, TF over GST control); with ETS2 it was 1.14 fold enrichment (6-mer frequency, TF over GST control); in the test with ELF5, 1.04 fold enrichment (6-mer frequency, TF over GST control). The binding signal with ETV3 is 1.07 fold enrichment (6-mer frequency, TF over GST control).

These data come from publication PMC7862700, “An all-to-all approach to the identification of sequence-specific readers for epigenetic DNA modifications on cytosine”.
